Here are results for eight compounds from PubChem BioAssay (Tox21).

Results filed as inconclusive are left out. The source holds several records for some structures; these can differ, active in one and inactive in another. Activity calls are given as the source filed them. Unless noted, calls come from the whole dose curve; as a rule, active = well fitted curve in the direction sought with a large enough effect in the repeat runs; inconclusive = weak or mixed curves; inactive = no such curve, though single readings can be large; an effect the other way counts as inactive or inconclusive.

For assay [1], the target named is Progesterone receptor (Homo sapiens) (UniProt P06401). Nature of the assay: qHTS assay to identify small molecule antagonists of the progesterone receptor (PR) signaling pathway (AID 1346795; active = well fitted inhibition curve with a large enough effect in the signal ratio in the repeat runs, not every such curve was filed as active; the % refers to the signal ratio). Summed up: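 Fluorescence intensity measured 2 hr after adding beta-lactamase FRET substrate to PR-UAS-bla HEK293T cells that had been co-treated 16 hr with compound and 1 nM R5020 (final concentration) in 2% charcoal-stripped FBS.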
For orientation: qHTS replaces the single test concentration by a dilution series.

Assay [2] can be described thus: qHTS assay to identify small molecule antagonists of the progesterone receptor (PR) signaling pathway - cell viability counter screen (AID 1346798). Note: series mostly up to about 92 µM; nearly all actives have a fitted effect of over 50% in size. Summed up:
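CellTiter-Glo luminescence; PR-UAS-bla HEK293T, 3,000 cells/well; compound + R5020, 16 hr, 37C/5% CO2; 30 min RT before read.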

Assay [3] can be described thus: qHTS assay to identify small molecule agonists of the progesterone receptor (PR) signaling pathway - cell viability counter screen (AID 1346799; calls by dose curve; note: nearly all actives have a fitted effect of over 45% in size). Summed up:
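In parallel with the beta-lactamase readout, cytotoxicity toward PR-UAS-bla HEK293T cells was measured by CellTiter-Glo luminescence following 16 hr compound incubation in 2% charcoal-stripped FBS medium.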

The nature of assay [4]: qHTS assay to identify small molecule antagonists of the TGF-beta/Smad signaling pathway - cell viability counter screen (AID 1346824). Note: nearly all actives have a fitted effect of over 50% in size. Summed up:
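SBE-bla HEK 293T cells were plated overnight at 37 C, then given compounds in DMSO plus TGF-beta1 (added as 0.25 ng/mL solution) for 5 hr. After the bla read, CellTiter-Glo was added to the same wells and luminescence read after 30 min at room temperature.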

A short description of assay [5]: qHTS assay to identify small molecule agonists of the TGF-beta/Smad signaling pathway - cell viability counter screen (AID 1346829). Note: top concentration of the series differs between compounds; nearly all actives have a fitted effect of over 45% in size. Summed up:
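CellTiter-Glo luminescence readout; SBE-bla HEK 293T cells, overnight plating, compound 5 hr at 37 C/5% CO2, then bla substrate 2 hr RT, then CellTiter-Glo 30 min RT.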

A short description of assay [6]: qHTS assay to identify small molecule agonists of the TGF-beta/Smad signaling pathway (AID 1346859; active = well fitted activation curve with a large enough effect in the signal ratio in the repeat runs, not every such curve was filed as active; the % refers to the signal ratio; note: series mostly up to about 77 µM). The method, boiled down:
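After overnight seeding, SBE-bla HEK 293T cells are dosed with compounds in DMSO and kept 5 hr at 37 C, 5% CO2. LiveBLAzer-type FRET substrate is then applied for 2 hr at room temperature.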

For assay [7], the target named is Thyrotropin-releasing hormone receptor (Homo sapiens) (UniProt P34981). Nature of the assay: qHTS assay to identify small molecule antagonists of the thyrotropin-releasing hormone receptor (TRHR) signaling pathway (AID 1346877; active = well fitted inhibition curve with a large enough effect in the repeat runs, not every such curve was filed as active; note: series mostly up to about 51 µM). Summed up:
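HEK293/TRHR cells, 18 h, 37 °C; Ca2+ dye 2 h; cpd 5 min RT; TRH 1 nM final; fluorescence read 3 min, 1 s intervals; 15 concs, triplicate.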

The target is the same in assay [8]. The assay can be described thus: qHTS assay to identify small molecule agonists of the thyrotropin-releasing hormone receptor (TRHR) signaling pathway (AID 1346891; calls by dose curve;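 note: HEK293 cells expressing TRHR with calcium dye readout; series mostly up to about 58 µM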). Summed up:
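Compounds were tested as agonists at 15 concentrations, in triplicate, on TRHR-Hek293 cells; calcium-sensitive dye fluorescence was recorded for 3 min following addition.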

A short description of assay [9]: Caspase-3/7 induction in CHO-K1 cells by small molecules, qHTS cell viability counter screen (AID 1346979). Note: nearly all actives have a fitted effect of over 35% in size. The method, boiled down:
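Viability readout by fluorescence (CellTiter-Fluor) on wild-type CHO-K1 cells exposed for 16hr at 37C and 5% CO2 to compounds delivered in DMSO; reagent incubated 1hr before reading.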

A short description of assay [10]: Caspase-3/7 induction in CHO-K1 cells by small molecules, qHTS assay (AID 1346980). Note: nearly all actives have a fitted effect of over 15% in size. The method, boiled down:
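Wild-type cells were seeded at 1,500 per well and settled 5 hr at 37 C, 5% CO2, then exposed to DMSO-dissolved compounds for 17 hr. Caspase-Glo 3/7 reagent was added, and luminescence was read after 30min at room temperature.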

Assay [11] can be described thus: Caspase-3/7 induction in HepG2 cells by small molecules, qHTS cell viability counter screen (AID 1346981). Note: series mostly up to about 92 µM; nearly all actives have a fitted effect of over 30% in size. The method, boiled down: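 Fluorescence read-out of live-cell protease activity (CellTiter-Fluor) after 1 hr with reagent. This was measured in the same wells as the caspase-3/7 luminescence, on HepG2 cells exposed to DMSO-dissolved compounds for 16 hr at 37 C.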

In assay [12] the target is Cytochrome P450 2D6 (Homo sapiens) (UniProt P10635). Nature of the assay: Cytochrome P450 Family 2 Subfamily D Member 6 (CYP2D6) small molecule antagonists: luciferase reporter qHTS assay (AID 1671196). Note: nearly all actives have a fitted effect of over 50% in size. Note: potency is the fitted concentration of half-maximal effect. Summed up: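 Luminogenic proluciferin substrate, CYP2D6 enzyme; 10 min RT preincubation with compound, NADPH regeneration system added, 1 h RT. Stop/detection reagent, 20 min RT, luminescence read (RLU). Signal proportional to CYP activity.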
In general terms: In a reporter assay the amount or activity of a reporter protein is the signal.

Assay [13] concerns the target Cytochrome P450 2C19 (Homo sapiens) (UniProt P33261). The assay can be described thus: Cytochrome P450 Family 2 Subfamily C Member 19 (CYP2C19) small molecule antagonists: luciferase reporter qHTS assay (AID 1671197). Note: nearly all actives have a fitted effect of over 65% in size. Note: potency is the fitted concentration of half-maximal effect. The method, boiled down: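 Enzyme-substrate mix with proluciferin substrate (P450-Glo CYP2C19 system) preincubated with compounds 10 min at room temperature; NADPH regeneration solution added, 37C for 1 h; detection reagent stops reaction, luminescence read after 20 min. Ketoconazole positive control.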

In assay [14] the target is Cytochrome P450 2C9 (Homo sapiens) (UniProt P11712). Nature of the assay: Cytochrome P450 Family 2 Subfamily C Member 9 (CYP2C9) small molecule antagonists: luciferase reporter qHTS assay (AID 1671198). Note: series mostly up to about 120 µM; nearly all actives have a fitted effect of over 50% in size. The method, boiled down: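 CYP2C9 activity was measured with a P450-Glo proluciferin substrate. Enzyme–substrate mix was held with compound for 10 min at room temperature, then NADPH regeneration solution was added for 1 h at 37C. Luciferin product was read as luminescence.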

For assay [15], the target named is Progesterone receptor (Homo sapiens) (UniProt P06401). Nature of the assay: qHTS assay to identify small molecule agonists of the progesterone receptor (PR) signaling pathway (AID 1346784; calls by dose curve; note: nearly all actives have a fitted effect of over 30% in size). The method, boiled down: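 Fluorescence from LiveBLAzer B/G FRET substrate cleavage (2 hr, RT) reported PR activation in PR-UAS-bla HEK 293T cells treated 16 hr at 37C/5% CO2 with compounds; medium contained 2% charcoal-stripped FBS.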

Assay [16] is described as follows: Human pregnane X receptor (PXR) small molecule agonists, qHTS cell viability counter screen (AID 1346977). Note: nearly all actives have a fitted effect of over 50% in size. The method, boiled down:
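Viability counter screen: CellTiter-Fluor signal in PXR-Luc HepG2 cells, 24hr compound exposure, 37C, 5% CO2.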

A short description of assay [17]: Caspase-3/7 induction in HepG2 cells by small molecules, qHTS assay (AID 1346978). Note: nearly all actives have a fitted effect of over 15% in size. The method, boiled down:
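Wild-type HepG2 cells (2,000/well) were settled 5 h at 37 C, 5% CO2, then exposed to compounds in DMSO for 17 h. Caspase-3/7 activity was read by luminescence 30 min after adding Caspase-Glo 3/7 reagent at room temperature.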

Assay [18] concerns the target Nuclear receptor subfamily 1 group I member 2 (Homo sapiens) (UniProt O75469). Nature of the assay: CYP3A4 induction through human pregnane X receptor (PXR) by small molecules, qHTS assay (AID 1346984). Note: nearly all actives have a fitted effect of over 40% in size. The method, boiled down:
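HepG2-derived DPX-2 line carrying PXR plus a CYP3A4-promoter luciferase reporter; cells plated 5 hr, compound-exposed 24 hr at 37C. CYP3A4 activity probed with 3uM (final) Luciferin-IPA for 3hr, then luciferase read after One-Glo.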

Assay [19] has the same target. The assay can be described thus: Human pregnane X receptor (PXR) activation by small molecules, qHTS assay (AID 1346985). Note: nearly all actives have a fitted effect of over 40% in size. Summed up:
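DPX-2 cells (HepG2 co-transfected with a PXR response element and a CYP3A4-promoter luciferase construct) were seeded at 2,000 per well, rested 5 hr at 37C, then exposed to DMSO-dissolved compounds for 24 hr. Activation was read as luciferase luminescence.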

Assay [20] shares this target. The assay can be described thus: Human pregnane X receptor (PXR) small molecule agonists, qHTS assay (AID 1346982). Note: nearly all actives have a fitted effect of over 35% in size. The method, boiled down:
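HepG2 PXR-Luc reporter line, 5% charcoal-stripped FBS; 5 hr pre-incubation, compound (DMSO) 24 hr at 37 C/5% CO2; ONE-Glo 30 min RT; luminescence read-out.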
% is set by controls: 0 for no effect and ±100 for the full control effect.

Progesterone receptor (Homo sapiens), sequence (P06401 whole entry, looked up): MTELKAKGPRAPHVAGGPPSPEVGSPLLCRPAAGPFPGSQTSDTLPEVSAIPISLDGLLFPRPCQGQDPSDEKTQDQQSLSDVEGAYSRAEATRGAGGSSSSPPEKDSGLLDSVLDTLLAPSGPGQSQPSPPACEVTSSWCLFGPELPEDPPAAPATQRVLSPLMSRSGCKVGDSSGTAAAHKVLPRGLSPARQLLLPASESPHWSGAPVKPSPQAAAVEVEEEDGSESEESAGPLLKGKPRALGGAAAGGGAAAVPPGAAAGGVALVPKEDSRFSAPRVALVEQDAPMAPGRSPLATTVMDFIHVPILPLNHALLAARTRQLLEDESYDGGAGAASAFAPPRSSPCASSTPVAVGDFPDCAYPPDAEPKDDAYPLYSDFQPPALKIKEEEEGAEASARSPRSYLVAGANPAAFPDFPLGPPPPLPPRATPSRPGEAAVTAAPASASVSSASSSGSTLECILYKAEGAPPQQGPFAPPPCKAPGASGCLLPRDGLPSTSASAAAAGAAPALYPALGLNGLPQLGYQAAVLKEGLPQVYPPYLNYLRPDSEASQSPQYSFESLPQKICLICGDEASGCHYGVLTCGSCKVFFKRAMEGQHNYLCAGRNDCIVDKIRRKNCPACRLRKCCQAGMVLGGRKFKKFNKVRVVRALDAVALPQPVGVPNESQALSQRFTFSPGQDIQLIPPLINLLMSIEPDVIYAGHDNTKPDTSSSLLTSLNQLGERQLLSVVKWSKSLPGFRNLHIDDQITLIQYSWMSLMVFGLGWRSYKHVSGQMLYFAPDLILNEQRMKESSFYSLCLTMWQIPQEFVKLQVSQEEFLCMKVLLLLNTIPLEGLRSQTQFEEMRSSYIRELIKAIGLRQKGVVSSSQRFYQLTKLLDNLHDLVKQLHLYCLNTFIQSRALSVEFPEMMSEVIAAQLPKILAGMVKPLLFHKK
Cytochrome P450 2D6 (Homo sapiens), sequence (P10635 whole entry, looked up): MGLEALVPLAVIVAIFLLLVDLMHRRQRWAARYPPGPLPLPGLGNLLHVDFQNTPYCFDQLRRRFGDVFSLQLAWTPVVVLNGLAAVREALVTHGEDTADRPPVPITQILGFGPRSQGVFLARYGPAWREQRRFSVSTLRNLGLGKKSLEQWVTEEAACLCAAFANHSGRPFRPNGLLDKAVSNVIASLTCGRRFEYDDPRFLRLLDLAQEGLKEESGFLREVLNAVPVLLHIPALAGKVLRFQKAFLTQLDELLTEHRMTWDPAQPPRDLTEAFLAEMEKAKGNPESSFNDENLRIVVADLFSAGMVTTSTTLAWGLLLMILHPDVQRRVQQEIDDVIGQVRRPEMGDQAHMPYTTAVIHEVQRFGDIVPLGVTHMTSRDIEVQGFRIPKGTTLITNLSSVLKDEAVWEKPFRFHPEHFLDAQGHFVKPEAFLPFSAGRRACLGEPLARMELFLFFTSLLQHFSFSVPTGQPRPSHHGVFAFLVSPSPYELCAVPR
Cytochrome P450 2C19 (Homo sapiens), sequence (P33261 whole entry, looked up): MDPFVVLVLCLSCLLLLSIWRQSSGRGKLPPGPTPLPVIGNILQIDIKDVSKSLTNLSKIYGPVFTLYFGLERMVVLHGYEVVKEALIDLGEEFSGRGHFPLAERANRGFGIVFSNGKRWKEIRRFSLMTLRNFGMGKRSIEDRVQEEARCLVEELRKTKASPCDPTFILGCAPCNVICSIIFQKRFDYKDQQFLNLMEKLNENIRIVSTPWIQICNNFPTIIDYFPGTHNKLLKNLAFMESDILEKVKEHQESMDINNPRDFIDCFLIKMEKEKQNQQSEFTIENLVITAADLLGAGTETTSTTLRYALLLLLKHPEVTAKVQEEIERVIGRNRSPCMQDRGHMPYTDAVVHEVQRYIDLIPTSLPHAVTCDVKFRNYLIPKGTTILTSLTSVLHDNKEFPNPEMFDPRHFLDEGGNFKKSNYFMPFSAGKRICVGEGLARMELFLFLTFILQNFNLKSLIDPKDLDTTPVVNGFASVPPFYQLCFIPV
Cytochrome P450 2C9 (Homo sapiens), sequence (P11712 whole entry, looked up): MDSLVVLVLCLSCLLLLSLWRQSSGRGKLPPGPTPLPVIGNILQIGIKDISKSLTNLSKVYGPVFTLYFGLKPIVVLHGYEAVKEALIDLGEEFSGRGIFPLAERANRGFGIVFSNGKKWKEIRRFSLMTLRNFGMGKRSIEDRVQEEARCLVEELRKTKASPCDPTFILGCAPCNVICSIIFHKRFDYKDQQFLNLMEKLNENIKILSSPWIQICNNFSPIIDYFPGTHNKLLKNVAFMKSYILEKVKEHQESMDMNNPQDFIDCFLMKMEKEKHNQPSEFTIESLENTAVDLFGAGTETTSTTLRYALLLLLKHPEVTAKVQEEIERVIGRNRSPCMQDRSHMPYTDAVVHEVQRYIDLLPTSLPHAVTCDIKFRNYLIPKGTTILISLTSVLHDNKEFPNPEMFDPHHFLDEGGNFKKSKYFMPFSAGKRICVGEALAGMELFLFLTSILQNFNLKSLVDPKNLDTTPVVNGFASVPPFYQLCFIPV
Thyrotropin-releasing hormone receptor (Homo sapiens), sequence (P34981 whole entry, looked up): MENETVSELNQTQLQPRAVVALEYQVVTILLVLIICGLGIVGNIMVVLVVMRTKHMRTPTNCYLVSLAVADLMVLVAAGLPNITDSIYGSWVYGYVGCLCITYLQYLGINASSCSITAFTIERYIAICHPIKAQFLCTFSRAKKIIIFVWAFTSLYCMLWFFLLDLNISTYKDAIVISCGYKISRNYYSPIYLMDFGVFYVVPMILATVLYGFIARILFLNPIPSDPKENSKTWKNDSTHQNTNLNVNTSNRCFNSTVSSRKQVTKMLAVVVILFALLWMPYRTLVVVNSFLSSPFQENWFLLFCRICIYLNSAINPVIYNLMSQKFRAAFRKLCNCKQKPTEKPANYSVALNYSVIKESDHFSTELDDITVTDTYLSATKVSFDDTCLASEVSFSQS
Nuclear receptor subfamily 1 group I member 2 (Homo sapiens), sequence (O75469 whole entry, looked up): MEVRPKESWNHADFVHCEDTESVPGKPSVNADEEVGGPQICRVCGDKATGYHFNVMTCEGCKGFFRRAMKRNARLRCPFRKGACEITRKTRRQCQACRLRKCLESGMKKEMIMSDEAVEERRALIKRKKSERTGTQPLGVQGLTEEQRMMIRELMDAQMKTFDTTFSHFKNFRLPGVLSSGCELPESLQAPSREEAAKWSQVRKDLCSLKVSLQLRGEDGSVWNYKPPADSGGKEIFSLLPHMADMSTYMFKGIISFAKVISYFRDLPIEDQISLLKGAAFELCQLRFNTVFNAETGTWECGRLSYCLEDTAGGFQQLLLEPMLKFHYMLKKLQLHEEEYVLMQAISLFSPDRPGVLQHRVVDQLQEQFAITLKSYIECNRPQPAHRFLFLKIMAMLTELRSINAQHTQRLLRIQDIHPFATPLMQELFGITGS

For `ClC/C=C/CCl`, the Potency result in assay [1], in assay [2], in assay [3], in [4], in [5] and in assay [7] was “inactive” each time. Besides, the Potency entry in assay [8], in [9], in [10], in assay [11], in [13] and in assay [14] was “inactive” throughout. Besides, in assay [6], the result was inactive. Moreover, the Potency in assay [12] is 62.8 µM (active) and inactive.
With `NC[C@H](O)c1ccc(O)c(O)c1`, the Potency result in [15], in assay [1], in assay [2], in assay [3], in assay [4] and in [5] was “inactive” throughout. For the same compound, the Potency entry in assay [16], in assay [17], in assay [9], in assay [10], in assay [11] and in [18] was “inactive” each time. Moreover, the Potency result in assay [19] and in [12] was “inactive” in each case. In [6], the compound was called inactive.
With `Cc1ccc(N)c([N+](=O)[O-])c1`, the Potency result in [15], in [2], in assay [3], in assay [4], in assay [5] and in assay [8] was “inactive” throughout. Further, the Potency result in assay [16], in assay [17], in [9], in [11] and in assay [14] was “inactive” each time. Further, in assay [6], the compound was called inactive. Further, the Potency is 39.4 µM (active) and inactive in assay [12]; 39.4 µM (active) in [13].
On to `CC(C)(C)c1cccc(C(C)(C)C)c1O`, for which the Potency entry in assay [15], in assay [1], in assay [2], in assay [4], in [5] and in [16] was “inactive” throughout. Besides, the Potency result in assay [17], in assay [9] and in assay [11] was “inactive” throughout. Further, in assay [6], the compound was classed as inactive. Moreover, the Potency in assay [12] is 39 µM (active) and inactive; in assay [13], 55.1 µM (active) and inactive.
In the case of `CNC[C@H](O)c1ccc(O)c(O)c1`, the Potency entry in assay [1], in [2], in assay [3], in assay [4], in assay [5] and in assay [7] was “inactive” in each case. Moreover, the Potency entry in assay [8], in assay [16], in [17], in assay [10], in assay [18] and in assay [19] was “inactive” throughout. Further, in [6], the compound was called inactive. For the same compound, the figures for the activity change, negative = cytotoxicity in assay [9] and in assay [11] were 0.265% [at 19 µM] (inactive) and -0.0374% [at 19 µM] (inactive), respectively.
Regarding `CN(C)C`, the Potency result in assay [15], in assay [1], in [2], in [3], in [4] and in assay [5] was “inactive” throughout. Moreover, the Potency entry in assay [16], in assay [9], in [10], in assay [11], in assay [12] and in assay [13] was “inactive” throughout. Moreover, in assay [14], the Potency result was “inactive”. In addition, the compound was classed as inactive in assay [6].
Take `NCCN`: the Potency entry in [15], in assay [2], in [3], in [4], in [5] and in assay [16] was “inactive” each time. The Potency result in assay [17], in assay [9], in assay [10], in [11], in assay [20] and in [18] was “inactive” in each case. Besides, the Potency result in assay [19] and in [14] was “inactive” in each case. Besides, the result in assay [6] was inactive. Further, the Potency in assay [12] is 31.7 µM (active).
With `CCCCCCOCCOCCO`, the Potency entry in assay [15], in assay [1], in assay [2], in assay [3], in assay [4] and in assay [5] was “inactive” in each case. Also, the Potency entry in assay [16], in [17], in [9] and in assay [11] was “inactive” throughout. Besides, in assay [6], the compound was classed as inactive.
